PubChem BioAssay (Tox21)
Where “and” joins values, the source holds several entries; their conditions need not be identical. Equal values may be shown once. Records with an inconclusive call do not appear. Some compounds were tested as several samples or in several runs, with calls that do not always agree. Calls of active or inactive are those of the source. Unless noted, calls follow the shape of the dose curve; as a rule, active = well fitted curve in the direction sought with a large enough effect in the repeat runs; inconclusive = weak or mixed curves; inactive = no such curve, though single readings can be large; an effect the other way counts as inactive or inconclusive.

Assays:
[1] = qHTS assay for identifying genotoxic compounds that show differential cytotoxicity against isogenic chicken DT40 cell lines with known DNA damage response pathways - wild type cell line (AID 743012); also: nearly all actives have a fitted effect of over 60% in size; also: potency is read from the fitted curve at half-maximal effect
Outline: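 Parental DNA repair-proficient DT40 cells, 300 per well, were pre-incubated ~0.5 h at 37 C/5% CO2, pin-dosed with compounds in DMSO, then incubated 40 h. Viability was read as CellTiter-Glo luminescence after 30 min at room temperature.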

[2] = qHTS assay for identifying genotoxic compounds that show differential cytotoxicity against isogenic chicken DT40 cell lines with known DNA damage response pathways - Rev3 mutant cell line (AID 743014); also: nearly all actives have a fitted effect of over 55% in size; also: potency is read from the fitted curve at half-maximal effect
[3] = qHTS assay for identifying genotoxic compounds that show differential cytotoxicity against isogenic chicken DT40 cell lines with known DNA damage response pathways - Rad54/Ku70 mutant cell line (AID 743015); also: nearly all actives have a fitted effect of over 60% in size; also: potency is read from the fitted curve at half-maximal effect
[4] = biological target: Androgen receptor (Homo sapiens) (UniProt P10275); experiment: qHTS assay to identify small molecule agonists of the androgen receptor (AR) signaling pathway using the MDA cell line (AID 743040; also: nearly all actives have a fitted effect of over 20% in size)
Outline: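 After a 5 h incubation at 37C and 0% CO2, MDA-kb2 reporter cells were dosed with compounds in DMSO and kept 16 h under the same conditions. Luciferase activity was then read as luminescence with ONE-Glo.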

[5] = qHTS assay to identify small molecule antagonists of the androgen receptor (AR) signaling pathway using the MDA cell line - cell viability counter screen (AID 743041; also: nearly all actives have a fitted effect of over 45% in size; also: potency is read from the fitted curve at half-maximal effect)
Outline: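 R1881-driven MDA-kb2 AR-luc cells, 3,000/well, were dosed with library compounds for 16 h; cell health came from CellTiter-Fluor fluorescence in the reporter wells.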

[6] = biological target: Androgen receptor (Homo sapiens) (UniProt P10275); experiment: qHTS assay to identify small molecule antagonists of the androgen receptor (AR) signaling pathway using the MDA cell line (AID 743042; also: nearly all actives have a fitted effect of over 55% in size; also: potency is read from the fitted curve at half-maximal effect)
Outline: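 Antagonist mode: compounds plus R1881 agonist added to MDA-kb2 AR-luc cells, incubated 16 h at 37C. Luciferase reporter luminescence quantified, with multiplexed CellTiter-Fluor readout for cell viability.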

[7] = qHTS assay to identify small molecule antagonists of the thyroid receptor (TR) signaling pathway - cell viability counter screen (AID 743064); also: nearly all actives have a fitted effect of over 50% in size; also: potency is read from the fitted curve at half-maximal effect
Outline: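 GH3.TRE-Luc cells, 4 h pre-plating; cpd + T3 1 nM final; 37 °C 23.5 h; CellTiter-Fluor 30 min; fluorescence read.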

[8] = qHTS assay to identify small molecule antagonists of the androgen receptor (AR) signaling pathway - cell viability counter screen (AID 743033; also: nearly all actives have a fitted effect of over 45% in size; also: potency is read from the fitted curve at half-maximal effect)
[9] = biological target: Androgen receptor (Homo sapiens) (UniProt P10275); experiment: qHTS assay to identify small molecule antagonists of the androgen receptor (AR) signaling pathway (AID 743035; active = well fitted inhibition curve with a large enough effect in the signal ratio in the repeat runs, not every such curve was filed as active; the % refers to the signal ratio)
Outline: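 HEK293 cells stably carrying a UAS-driven beta-lactamase reporter (AR-UAS-bla GripTite) were plated for 4 h at 37C, then given compound and the agonist R1881 and incubated 16 h. Reporter activity was read by LiveBLAzer B/G FRET fluorescence after 2 h at room temperature.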

Measured: Potency

Androgen receptor (Homo sapiens), sequence (P10275 whole entry, looked up): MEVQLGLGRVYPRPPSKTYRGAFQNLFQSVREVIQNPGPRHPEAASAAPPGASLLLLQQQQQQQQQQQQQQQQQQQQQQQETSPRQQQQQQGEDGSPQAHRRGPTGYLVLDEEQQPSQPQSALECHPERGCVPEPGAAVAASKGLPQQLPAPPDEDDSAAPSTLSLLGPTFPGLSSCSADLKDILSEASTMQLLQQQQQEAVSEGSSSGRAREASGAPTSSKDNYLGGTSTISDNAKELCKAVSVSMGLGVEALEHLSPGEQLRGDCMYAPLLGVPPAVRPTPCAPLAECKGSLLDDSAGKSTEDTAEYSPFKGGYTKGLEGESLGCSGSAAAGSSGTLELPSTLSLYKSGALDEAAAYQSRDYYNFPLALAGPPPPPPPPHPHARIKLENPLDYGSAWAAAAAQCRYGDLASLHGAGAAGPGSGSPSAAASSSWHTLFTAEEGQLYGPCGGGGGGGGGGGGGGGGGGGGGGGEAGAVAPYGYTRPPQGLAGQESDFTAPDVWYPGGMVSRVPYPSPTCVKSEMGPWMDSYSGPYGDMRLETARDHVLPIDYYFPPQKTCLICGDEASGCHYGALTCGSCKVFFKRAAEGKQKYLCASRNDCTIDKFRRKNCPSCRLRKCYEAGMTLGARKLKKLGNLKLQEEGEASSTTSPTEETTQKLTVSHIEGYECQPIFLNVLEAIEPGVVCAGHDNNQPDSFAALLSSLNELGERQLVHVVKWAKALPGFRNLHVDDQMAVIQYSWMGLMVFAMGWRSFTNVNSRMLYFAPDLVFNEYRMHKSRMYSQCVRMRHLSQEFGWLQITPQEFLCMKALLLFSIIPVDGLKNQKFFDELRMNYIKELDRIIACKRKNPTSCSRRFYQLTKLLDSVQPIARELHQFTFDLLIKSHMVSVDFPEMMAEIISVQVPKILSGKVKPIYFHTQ

CCCCOCN(C(=O)CCl)c1c(CC)cccc1CC
inactive: [4] | [5]
active: [1] 8.63 µM | [2] 9.69 µM | [3] 9.69 µM | [6] 54.5 µM

CCOc1cc(C(C)(C)C)ccc1C1COC(c2c(F)cccc2F)=N1 (stereo not drawn)
inactive: [4] | [5]
active: [1] 26.3 µM | [2] 23.4 µM | [3] 11.7 µM | [7] 18.6 µM

CCN
inactive: [1] | [2] | [3] | [7]

O=[N+]([O-])c1ccc2ccc3cccc4ccc1c2c34
not listed: [9]
inactive: all other assays above

N#CCCC(Br)(C#N)CBr (stereo not drawn)
active: [1] 4.33 µM | [2] 6.11 µM | [3] 7.7 µM | [8] 24.5 µM | [7] 15.4 µM

Clc1ccc(C(c2ccccc2Cl)C(Cl)(Cl)Cl)cc1 (stereo not drawn)
active: [1] 45.1 µM | [2] 45.1 µM | [3] 28.4 µM | [7] 27.5 µM and 40.2 µM

COc1ccc(/C(=C/C(=O)N2CCOCC2)c2ccc(Cl)cc2)cc1OC
active: [1] 24.3 µM | [2] 30.6 µM | [3] 30.6 µM | [6] 30.6 µM
not listed: [8]
inactive: all other assays above

CN(C)S(=O)(=O)N(SC(F)(Cl)Cl)c1ccccc1
active: [1] 0.109 µM | [2] 0.154 µM | [3] 0.109 µM | [8] 3.47 µM | [7] 1.22 µM

CC(=O)[O-].CC(=O)[O-].O.O.[Cd+2]
inactive: [5]
active: [1] 67.6 µM | [2] 67.6 µM | [3] 60.3 µM | [8] 24.2 µM | [7] 24 µM

S=C(SSC(=S)N1CCCCC1)N1CCCCC1
active: [1] 0.531 µM | [2] 0.531 µM | [3] 0.596 µM | [8] 6.01 µM | [5] 1.06 µM | [7] 0.211 µM

O=C(Nc1ccc2[nH]ccc2c1)c1cc2cc(F)ccc2n1Cc1cccc(F)c1
active: [1] 19.3 µM | [2] 27.3 µM | [3] 17.2 µM | [8] 49 µM | [7] 10.9 µM

O=C(O)C1C2CCC(O2)C1C(=O)O (stereo not drawn)
not listed: [4] | [6] | [9]
inactive: all other assays above

Cc1cc(C(C)(C)c2cc(C)c(O)c(C)c2)cc(C)c1O
active: [1] 52.7 µM | [2] 26.4 µM | [3] 26.4 µM | [8] 26.6 µM | [6] 29.6 µM | [7] 23.5 µM
inactive: [4] | [5]

[Cd+2].[Cl-].[Cl-]
active: [1] 19.5 µM and 24.3 µM | [2] 13.8 µM and 27.3 µM | [3] 13.8 µM and 24.3 µM | [8] 24.8 µM | [7] 24.5 µM and 30.6 µM
inactive: [5]

COc1ccc(OC)c(CC(C)N)c1 (stereo not drawn)
not listed: [4] | [6] | [9]
inactive: all other assays above

CCN(CC)C(=S)[S-].CCN(CC)C(=S)[S-].[Zn+2]
active: [1] 1.21 µM | [2] 1.08 µM | [3] 1.08 µM | [8] 0.344 µM | [5] 0.96 µM | [7] 5.4 µM

CC(C)(C)c1cc([N+](=O)[O-])cc(C(C)(C)C)c1O
active: [1] 6.86 µM | [2] 10.9 µM | [3] 7.7 µM | [8] 5.49 µM | [5] 12.2 µM | [7] 12.2 µM

COC12CC[C@@]3(C[C@@H]1C(C)(O)C(C)(C)C)[C@H]1Cc4ccc(O)c5c4[C@@]3(CCN1CC1CC1)[C@H]2O5 (stereo partly drawn)
active: [1] 54.1 µM | [2] 60.7 µM | [3] 48.2 µM | [8] 54.6 µM | [5] 60.7 µM | [7] 21.5 µM

c1ccc2cc3c(cc2c1)-c1cccc2cccc-3c12
not listed: [6] | [7] | [9]
inactive: all other assays above

Oc1ccc(C2(c3ccc(O)cc3)c3ccccc3-c3ccccc32)cc1
active: [1] 68.6 µM | [2] 43.3 µM | [3] 54.5 µM | [8] 54.9 µM | [7] 27.3 µM

Oc1ccc2ccc3cccc4ccc1c2c34
active: [1] 30.6 µM | [2] 48.6 µM | [3] 30.6 µM
inactive: [8] | [5]

CC[C@H](C)[C@H]1O[C@]2(C=C[C@@H]1C)C[C@@H]1C[C@@H](C/C=C(\C)[C@@H](O[C@H]3C[C@H](OC)[C@@H](O[C@H]4C[C@H](OC)[C@@H](O)[C@H](C)O4)[C@H](C)O3)[C@@H](C)/C=C/C=C3\CO[C@@H]4[C@H](O)C(C)=C[C@@H](C(=O)O1)[C@]34O)O2
active: [1] 18.8 µM and 3.61 µM | [2] 21.1 µM and 10.2 µM | [3] 26.6 µM and 6.42 µM | [7] 3.22 µM
inactive: [8] | [5]

CC1(C)CN=C(NN=C(/C=C/c2ccc(C(F)(F)F)cc2)/C=C/c2ccc(C(F)(F)F)cc2)NC1
inactive: [4]
active: [1] 4.33 µM | [2] 3.86 µM | [3] 4.33 µM | [8] 21.9 µM | [7] 12.2 µM

[Hg+2].[I-].[I-]
active: [1] 1.37 µM | [2] 1.22 µM | [3] 0.77 µM | [7] 1.54 µM

N#C/C=C/C#N
inactive: [1] | [2] | [3] | [8]
active: [7] 64 µM

CCCCN(CCCC)C(=S)[S-].CCCCN(CCCC)C(=S)[S-].[Zn+2]
active: [7] 18.8 µM and 7.69 µM
inactive: [1] | [2] | [3] | [5]

CC1CCC(C(C)C)C(OC(=O)c2ccccc2N)C1 (stereo not drawn)
inactive: [2] | [5]
23.7 µM (active) and inactive: [1]
active: [3] 26.6 µM

O=C(CCl)C(Cl)Cl
active: [1] 5.5 µM | [2] 0.692 µM | [3] 4.9 µM | [8] 6.22 µM | [7] 8.71 µM

CCc1nn(C)c(C(=O)NCc2ccc(C(C)(C)C)cc2)c1Cl
active: [1] 0.077 µM | [2] 0.0863 µM | [3] 0.0545 µM | [8] 0.195 µM | [5] 0.0863 µM
